Source: PubChem BioAssay (Sanford-Burnham Center for Chemical Genomics)
CYP2C9 act = increases human cytochrome P450 2C9 activity; recombinant CYP2C9, luciferin-H conversion, luminescence; stronger effect = higher value; factor 1 = untreated enzyme, 0 = blocked; activation factor at 5 µM; actives 1.4% (n = 96,000); AID 1024;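 active = activation factor of 2 or more for CYP2C9 at a 5 µM dose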;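 also: 0 = sulfaphenazole-blocked wells and 1 = vehicle-only wells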
Pyk2 oligo antag = antagonists of human Pyk2 oligomerization; actives 0.83% (n = 99,000); Q293 cells, Pyk2 FERM NanoBiT luminescence; stronger effect = lower value; z-score (the deposit names both 25 µM and 10 µM); Q14289;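 active = Z-score of -3 or lower, scaled per plate to the spread of control and sample wells; inactive = z-score above -3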;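 also: negative z-score means lost luminescence so less FERM oligomerization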
CYP2C19 activ = increases human CYP2C19 enzyme activity; P33261; recombinant CYP2C19, luciferin-H EGE luminescence; stronger effect = higher value; 0 = fully inhibited enzyme, 1 = untreated enzyme; activation factor at 5 µM; 96,000 tested, under 10 active; AID 1025;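 active = activation factor of at least 2 at 5 µM in the primary screen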;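 also: 0 = wells with 2.5 mM tranylcypromine and 1 = vehicle-only wells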
Target sequence (P33261 whole entry, looked up): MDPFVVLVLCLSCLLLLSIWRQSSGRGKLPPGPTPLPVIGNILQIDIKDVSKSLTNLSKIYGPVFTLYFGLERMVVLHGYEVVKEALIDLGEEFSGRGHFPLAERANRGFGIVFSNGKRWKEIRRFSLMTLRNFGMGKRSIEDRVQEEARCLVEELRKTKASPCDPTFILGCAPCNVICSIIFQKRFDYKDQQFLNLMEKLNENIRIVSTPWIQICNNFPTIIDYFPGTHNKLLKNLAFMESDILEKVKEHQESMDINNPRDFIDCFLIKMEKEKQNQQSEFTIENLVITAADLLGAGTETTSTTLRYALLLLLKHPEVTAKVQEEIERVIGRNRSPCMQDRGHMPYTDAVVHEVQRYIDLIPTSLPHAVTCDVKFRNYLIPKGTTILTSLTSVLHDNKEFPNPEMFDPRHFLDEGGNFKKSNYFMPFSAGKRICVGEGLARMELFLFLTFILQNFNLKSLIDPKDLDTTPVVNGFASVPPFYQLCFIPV
CYP2C19 inhib = blocks human cytochrome P450 2C19; P33261; actives 21% (n = 96,000); CYP2C19 Supersomes, luciferin-H EGE luminescence, 30 min; inhibition, % at 5 µM; AID 778;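 active = CYP2C19 inhibition above a set limit at 5 µM in the primary screen, cut at about 50% in these data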;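 also: plate controls were negative control wells for no effect and 2.5 mM tranylcypromine positive control for full effect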
CYP2C9 inh = blocks human cytochrome P450 2C9 | P11712 | CYP2C9 Supersomes, luciferin-H conversion, luminescence | inhibition, % at 5 µM | actives 20% (n = 96,000);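 active = blocking of liver enzyme CYP2C9 beyond about 50% at 5 µM, limit read from the data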
* = called active by the depositor; · = not tested or not shown. Only some compounds are listed: those with a hit (about 28% of all), similar ones and a draw of the others.

SMILES	CYP2C9 act	Pyk2 oligo antag	CYP2C19 activ	CYP2C19 inhib	CYP2C9 inh
C[N+]12CCCCC1C(COC(=O)c1ccc3c(c1)OCO3)CCC2 (stereo not drawn)	1.3	-0.24	0.9	7	-29
O=c1c(N2CCCCC2)coc2ccccc12	1.3	-0.23	0.8	15	-29
CCCN(CCC)c1nc(N)c(C#N)c(CC#N)c1C#N	0.8	0.23	1	-4	25
COc1ccc(/C=N/n2c(SC)nnc2-c2ccccc2)cc1C	0.7	0.13	0.5	54*	32
C#CC1(O)CC(C)N(C)C(C)C1 (stereo not drawn)	1	0.82	1.1	-7	-5
CC(=O)Oc1ccc2ccccc2c1C(NC(=O)Cc1ccccc1)c1ccccc1 (stereo not drawn)	0.3	-4*	0.4	61*	67*
Cc1ccc(C(=O)NCc2ccc3c(c2)OCO3)cc1S(=O)(=O)N1CCCCC1	0.2	0.14	0.5	51*	81*
COc1ccc(C2SCC(=O)N2CCCN(C)C)cc1 (stereo not drawn)	1	0.29	1.2	-18	3
c1ccc(C2Nc3ccccc3-c3nc4ccccc4n32)cc1 (stereo not drawn)	0.3	-0.88	0.5	47	71*
COC(=O)c1c(NS(C)(=O)=O)sc2c1CCCC2	0.8	-0.55	0.9	5	17
CSCCC1NC2(C(=O)Nc3c2ccc(Cl)c3C)[C@@H]2C(=O)N(C3CCCC3)C(=O)[C@H]12 (stereo partly drawn)	0.1	0.06	0.1	91*	91*
CCNC(=O)NC(=O)CSc1cccc(C(F)(F)F)c1	0.8	-0.59	0.2	77*	16
CCOC(=O)c1cnc(-c2ccccc2)nc1N(C)C	0.8	-0.38	0.8	24	19
Cc1ccc(O)c(C2=NOC(O)(C(F)(F)C(F)F)C2)c1 (stereo not drawn)	0.5	0.35	0.2	84*	53*
Cc1ccc(-n2nc(C)c(C3C(C#N)=C(N)OC4=C3C(=O)CC(C)(C)C4)c2Cl)cc1 (stereo not drawn)	0.9	·	0.9	7	11
CCOC(=O)C1CCCN(C2CC(=O)N(c3cccc(C(F)(F)F)c3)C2=O)C1 (stereo not drawn)	1.2	1.1	1	1	-15
CCCCNC(=O)c1cc2c(-c3ccc(Cl)cc3)nn(C)c2s1	0.4	·	0.6	42	59*
COc1ccc(S(=O)(=O)CCC(=O)O)cc1	1.1	0.66	1	0	-12
Cn1c(C(=O)O)c(CC(=O)NCc2cccnc2)c2ccccc21	0.4	0.74	0.9	14	63*
Cn1c(C(=O)NCCCN2CCN(c3ccccc3F)CC2)cc2c(=O)n(C)c3ccccc3c21	0.5	·	0.3	66*	50*
COC(=O)C(C)N1C(=O)S/C(=C\c2cc(C)n(-c3ccccn3)c2C)C1=O (stereo not drawn)	0.2	-0.23	0.8	24	80*
N#C/C(=C(/O)COC(=O)CCCNC(=O)c1ccc(Cl)cc1)c1nc2ccccc2[nH]1	0.2	-0.71	0.5	52*	76*
O=S(=O)(/N=C(/Nc1ccc(F)cc1F)c1ccc(Cl)cc1)c1ccccc1	1	0.77	1.1	-6	0
CC(C)(C)c1cc(C(=O)Nc2ccccc2)ccn1	·	-0.73	·	·	·
COc1cc(C(=O)Nc2ccccc2N2CCOCC2)ccc1OCc1c(C)noc1C	·	0	·	·	·
SMILES	CYP2C9 act	Pyk2 oligo antag	CYP2C19 activ	CYP2C19 inhib	CYP2C9 inh
COc1ccc(OC)c(/C(O)=C/C(=O)C(=O)Nc2ccccc2OC)c1	1.1	0.88	1	4	-14
CCOC(=O)CSc1nc2c(cnn2-c2ccc(C)cc2)c(=O)[nH]1	1	-1.7	1.1	-6	1
CC(=O)c1sc(NC(=O)C2(F)C(F)(F)C(F)(F)C(F)(F)C(F)(F)C2(F)F)nc1C	0.2	-2.4	1.1	-6	85*
Fc1ccc(Sc2ccccc2CNC2=NCCN2)cc1	·	0.22	·	·	·
COc1ccc(-c2nc(CS(=O)CC(=O)NC3CCCc4ccccc43)c(C)o2)cc1OC (stereo not drawn)	0.1	·	0.4	56*	88*
C=CCn1c(SCC(=O)NC(=O)NC2CCCC2)nnc1C1CCCCC1	·	0.72	·	·	·
CCOC(=O)c1cc(C#N)c(SCC(=O)c2cc(C#N)c(SC)nc2C)nc1C	0	-2.5	0.5	45	99*
CCOC(=O)COc1ccc(/C=C2/SC(=Nc3ccccc3)N(Cc3cccnc3)C2=O)cc1OC	0.2	0.56	0.4	55*	75*
CCN(CC)C(=O)COc1cccc2ccccc12	3.7*	-0.23	0.1	93*	-266
Cc1cccc(NS(=O)(=O)c2cccs2)c1	0.8	0.91	0.1	93*	20
Cc1csc(SCc2c(C(=O)O)oc3ccccc23)n1	·	-0.23	·	·	·
COc1ccc2cc(CN(CC3COCCO3)S(=O)(=O)c3ccc(Cl)cc3)c(=O)[nH]c2c1 (stereo not drawn)	0.4	-1.7	0.8	22	60*
COc1cccc(N2CCN(C(=O)CN(c3ccc(C)cc3)S(=O)(=O)c3c(C)n[nH]c3C)CC2)c1	0.2	·	0.4	58*	81*
O=C1CCCc2c1nc(-c1ccco1)n2O	0.8	-0.15	0.9	15	16
Cc1cc([N+](=O)[O-])nn1CC(=O)NNC(=S)Nc1ccc(F)cc1	1.1	-1.8	1	0	-8
O=C(NC1CCCC1)c1ccc(CNc2c(N3CCOCC3)c(=O)c2=O)cc1	1.2	·	1.2	-21	-20
O=C(NCc1cccs1)C1CCCN(c2nc3ccccc3o2)C1 (stereo not drawn)	0.9	-0.07	0.6	39	13
Cc1ccc(/C(CSc2nccn2-c2ncc(C(F)(F)F)cc2Cl)=N\O)cc1	0.5	-0.5	0.4	56*	52*
C=CCNC(=O)c1onc(CSc2ccc(F)cc2)c1C(=O)NCCOC	0.8	·	0	98*	22
Cc1ccc(-c2nnc3n2N=C(c2ccccc2)CS3)cc1	1.1	·	1.2	-15	-5
COCc1cc(C)nc(N2CCN(c3ccccc3)CC2)c1C#N	2.4*	0.79	0.3	69*	-139
Cc1c(/C=N/N=C2\CCC3C4CCc5cc(O)ccc5C4CCC23C)cnn1C (stereo not drawn)	0.8	0.77	0.9	14	23
Cc1nc(SCC(=O)c2ccc(F)cc2)n[nH]1	0.3	0.69	0.4	58*	71*
CCOC(=O)c1c(-c2ccc(C)cc2)csc1NC(=O)C1CC=CCC1C(=O)O (stereo not drawn)	1.1	0.67	1.1	-11	-10
COc1cccc(NC(=O)Cn2cc(C#N)c3ccccc32)c1	·	1.1	·	·	·
O=C(O)C1CC=CCC1C(=O)NCc1ccc2c(c1)OCO2 (stereo not drawn)	·	1	·	·	·
Cc1csc(NC(=O)CSc2nnc(-c3ccccn3)n2-c2ccc(C)c(C)c2)n1	0.8	-0.61	1	1	19
CCOc1cc(/C=N/n2cnnc2)cc(Br)c1O	0.9	0.55	1	0	15
O=C(CSc1ccccc1C(=O)O)Nc1cccc(C(=O)O)c1	1.1	0.37	1	-3	-15
CSc1ccc(CNc2ccccc2)cc1	0.9	·	0.1	92*	9
